Source: PubChem BioAssay
Myeloid diff 2 – myeloid differentiation induction | calls only at 10 µM | 360,000 compounds, 1% hits | ER-HoxA9 myeloid progenitors, lysozyme-GFP differentiation, flow cytometry;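 active = normalized GFP-positive differentiation at or above the plate's own cutoff, the solvent-only control mean plus 3 SD; inconclusive = no clear call, values can overlap the other calls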;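 note: cells exposed to compound for four days before flow analysis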
Granule exo inh – blocks lytic granule exocytosis; AID 651702; TALL-104 LAMP-1 surface exposure, flow cytometry; cells stimulated with thapsigargin and PMA; 360,000 compounds, 0.66% hits; inhibition, % at 10 µM;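 active = inhibition above about 55%, limit read from the data; inconclusive = no clear call, values can overlap the other calls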
ABCB6 inh 2 – inhibitors of human ABC transporter ABCB6; Q9NP58; K562-ABCB6 porphyrin accumulation, flow cytometry, 1 h; stronger effect = lower value; fluorescence ratio to DMSO, % at 10 µM; 360,000 compounds, 0.19% hits;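 active = fluorescence ratio to DMSO below 75%, the collection mean minus 3 SD; inconclusive = too few cells collected in the well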;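 note: signal is porphyrin accumulated inside mitochondria; lower ratio means ABCB6 inhibition with less porphyrin fluorescence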
Target sequence (Q9NP58 whole entry, looked up): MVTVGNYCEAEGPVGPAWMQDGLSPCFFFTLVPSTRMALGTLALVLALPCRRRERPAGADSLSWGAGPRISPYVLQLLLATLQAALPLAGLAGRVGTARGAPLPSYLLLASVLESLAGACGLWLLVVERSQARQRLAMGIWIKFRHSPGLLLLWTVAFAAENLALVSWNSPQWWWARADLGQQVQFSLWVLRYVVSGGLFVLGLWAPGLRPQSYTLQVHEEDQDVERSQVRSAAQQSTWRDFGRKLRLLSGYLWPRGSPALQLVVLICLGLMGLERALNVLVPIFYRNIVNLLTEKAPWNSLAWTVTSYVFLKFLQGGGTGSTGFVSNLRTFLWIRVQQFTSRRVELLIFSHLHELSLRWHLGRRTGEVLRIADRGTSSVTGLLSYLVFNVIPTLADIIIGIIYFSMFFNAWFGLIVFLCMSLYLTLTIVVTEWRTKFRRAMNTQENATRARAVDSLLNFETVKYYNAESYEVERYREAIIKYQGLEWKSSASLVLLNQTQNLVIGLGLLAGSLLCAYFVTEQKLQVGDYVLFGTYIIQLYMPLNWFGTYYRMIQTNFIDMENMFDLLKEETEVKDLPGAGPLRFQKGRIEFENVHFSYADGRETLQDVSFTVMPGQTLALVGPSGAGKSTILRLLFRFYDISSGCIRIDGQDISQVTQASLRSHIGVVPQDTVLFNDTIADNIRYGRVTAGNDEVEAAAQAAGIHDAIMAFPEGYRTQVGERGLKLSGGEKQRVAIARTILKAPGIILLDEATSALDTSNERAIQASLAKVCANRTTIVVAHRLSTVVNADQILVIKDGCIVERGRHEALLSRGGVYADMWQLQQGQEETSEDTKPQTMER
Myeloid diff CP1 – compounds promoting myeloid differentiation; AID 651706; ER-HoxA9 myeloid progenitors, GFP/Mac1 double-positive flow; 2,300 compounds, 2% hits; shares compounds with Myeloid diff 2; calls only;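 active = share of green or green-and-red cells above 9 and 9% in run 1 or 4 and 3% in run 2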
GFP autofluor – counter-screen for myeloid differentiation promoters: compound fluorescence; ER-HoxA9 myeloid progenitors, no estrogen, GFP autofluorescence flow cytometry; vehicle wells 0%, positive control 100%; shares compounds with Myeloid diff 2; 2,300 compounds, 7.4% hits; fluorescence response, % (test concentration not listed);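 active = over 5% cells positive for green fluorescent reporter, or over 2% positive for both it and APC stain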
Of the large screens only hits and unclear results are named; the others gave an inactive call (follow-up assays come after a bar, where shown). Shown are actives, neighbours in structure and some others; about 1.8% of the full set was active somewhere.

CC(=O)N1c2ccc(S(=O)(=O)NCc3ccco3)cc2CC1C (stereo unspecified)	Myeloid diff 2 active | Myeloid diff CP1 inactive | GFP autofluor inactive
C=CCc1c(C)[nH]c2c(OC)cccc2c1=S	none
CCCN1CCc2c(sc(NC(=O)Cc3ccc(F)cc3)c2C(N)=O)C1	none
N#CCSc1n[nH]c2nc3c(c(=O)n12)C1(CCCCC1)Cc1ccccc1-3	none
CC(CCC(=O)O)C1CCC2C3CC(O)C4CC(O)CC[C@]4(C)C3CCC12C (stereo partly specified)	none
C#Cc1ccc(NC(=O)C2(C)CCN2C(=O)c2cc(C)n(C)n2)cc1 (stereo unspecified)	none
COc1ccc(Nc2nc(N3CCN(S(C)(=O)=O)CC3)nc3ccccc23)c(OC)c1	none
CCCC1=Nc2cc(C(=O)N3CCCC3)ccc2Sc2ccc(C)cc21	none
NC(=O)C(c1ccc(Sc2ccccc2)nn1)c1ccc(Cl)cc1Cl (stereo unspecified)	none
Cc1cccc(N2CCN(C(=O)c3ccc(-n4cncn4)c([N+](=O)[O-])c3)CC2)c1C	none
O=S(=O)(c1ccc(Nc2ccc(-c3ccc4c(c3)OCCO4)nn2)cc1)N1CCCC1	none
CN(Cc1ccccn1)C(=O)c1cc(COc2ccc(F)cc2Cl)on1	none
CN1/C(=C/C(=S)NC(=O)C2CCC2)C(C)(C)c2ccccc21	none | Myeloid diff CP1 inactive | GFP autofluor inactive
O=C(NNC(=O)c1ccccc1[N+](=O)[O-])c1ccc(NC(=O)c2ccccc2)cc1	none
Cc1ccc(S(=O)(=O)/N=C(\N)Nc2nc(C)c3cc(C)c(C)cc3n2)cc1	none | Myeloid diff CP1 inactive | GFP autofluor inactive
Cc1ccc(NC(=O)CSc2ncnc3ccccc23)cc1S(=O)(=O)N1CCCCCC1	Myeloid diff 2 active | Myeloid diff CP1 inactive | GFP autofluor inactive
O=C(COc1ccccc1)Nc1nnc(S(=O)(=O)N2CCCCCC2)s1	none
COc1cccc(C(=O)Nc2sc3c(c2C#N)CCN(C(C)=O)C3)c1	none
CCC(C)[C@H](NC(=O)C1CC(=O)N(c2ccc3c(c2)OCCO3)C1)C(=O)N1CCCCC1 (stereo partly specified)	none
COc1ccc(C(=O)N/N=C/c2cccnc2)cc1	none
Cc1ccc(S(=O)(=O)N2CCCCC2)cc1NC(=O)CSc1ncnc2ccccc12	none
COc1ccc(S(=O)(=O)N2CCCN(Cc3cccc(F)c3)CC2)cc1	none | Myeloid diff CP1 inactive | GFP autofluor inactive
Cc1ccc(C(=O)NC(Cc2cccc(C(F)(F)F)c2)C(=O)O)cc1 (stereo unspecified)	none
CC1CCCCC1NC(=O)C1CCCN(S(=O)(=O)c2ccc(-n3cnnn3)cc2)C1 (stereo unspecified)	Myeloid diff 2 inconclusive
Cc1c(Cl)cccc1N=Cc1ccc([N+](=O)[O-])s1	none | Myeloid diff CP1 inactive | GFP autofluor inactive
COc1ccccc1COc1cccn2c(N(C)C(=O)CCC3CCCC3)c(C)nc12	Myeloid diff 2 active | Myeloid diff CP1 inactive | GFP autofluor inactive
CCN1CCN(c2ccc(S(=O)(=O)N3CCCCC3)cc2NC(=O)/C=C/c2ccc(OC(F)F)cc2)CC1	none | Myeloid diff CP1 inactive | GFP autofluor inactive
O=C(CN1CCN(c2ccc(F)cc2)CC1)Nc1cc(C(F)(F)F)ccc1Cl	none | Myeloid diff CP1 inactive | GFP autofluor inactive
O=S1(=O)CCOCCCN1Cc1ccccc1Br	none
Cc1cnc(C(=O)OCC(=O)NCc2ccc(Cl)cc2)cn1	none
CNc1cncc(-c2cccc(NS(C)(=O)=O)c2)n1	none
CCC(=O)c1cn(CC(=O)Nc2ccccc2Cl)c2ccccc12	Myeloid diff 2 active | Myeloid diff CP1 inactive | GFP autofluor 2.1
O=C(C1CCCN(S(=O)(=O)c2ccc(Br)cc2)C1)N1CCN(Cc2ccccc2)CC1 (stereo unspecified)	none
CCc1nc2c(OCC(=O)C(C)(C)C)cccn2c1N(C)C(=O)CC(C)C	none
OCCCNc1c2ccccc2nc2ccccc12	none
CC(C)C1C(=O)N(Cc2cn(CC3CCCCC3)nn2)CCS(=O)(=O)N1Cc1ccc(-c2ccccc2)cc1 (stereo unspecified)	none
O=C(CC1Sc2ccccc2NC1=O)NNc1cc(Cl)ccc1Cl (stereo unspecified)	none
NC(=O)C(C1=CCCCC1)c1ccccc1 (stereo unspecified)	none
O=C(NCc1nnnn1-c1ccc(F)cc1)c1ccc2ccccc2c1	none
CCCOc1ccc2[nH]cc(C(=O)O)c(=O)c2c1	none | Myeloid diff CP1 inactive | GFP autofluor inactive
O=C(O)c1ccc(-c2ccc(/C=c3/sc4nc5ccccc5n4c3=O)o2)cc1Cl	none | Myeloid diff CP1 inactive | GFP autofluor inactive
O=C(Nc1ccccc1)c1ccc(OC(=O)c2ccccc2)cc1	none
Cc1c(NC(=O)Nc2ccccc2Cl)c(=O)n(-c2ccccc2)n1C	none
c1ccc(COc2cccc(-c3cc4nc(NCCN5CCOCC5)ccn4n3)c2)cc1	Myeloid diff 2 active | Myeloid diff CP1 inactive | GFP autofluor inactive
Nc1cc(Nc2ccccc2)ccn1	Myeloid diff 2 active | Myeloid diff CP1 inactive | GFP autofluor inactive
Nc1nc(-c2ccc(Oc3ccccc3)cc2)c(CC(=O)O)s1	none | Myeloid diff CP1 inactive | GFP autofluor inactive
Brc1ccc(-c2csc3[n+]2CCCCC3)cc1	Myeloid diff 2 active | Myeloid diff CP1 active | GFP autofluor inactive
Cc1ccc(S(=O)(=O)N2CCC(=O)CC2c2ccccc2)cc1 (stereo unspecified)	none | Myeloid diff CP1 inactive | GFP autofluor inactive
COc1cc(C(=O)OCC(=O)Nc2ccccc2)cc2c1OCCO2	none
CCCn1c(=O)c(C(=O)NC(C)c2ccccc2)c(O)c2ccccc21 (stereo unspecified)	none
CN(C)S(=O)(=O)c1cccc(NC(=O)COC(=O)CCc2nc3ccccc3s2)c1	none | Myeloid diff CP1 inactive | GFP autofluor inactive
CC(C)CC(=O)Nc1ccc(C(=O)NNC(=O)C(c2ccccc2)c2ccccc2)cc1	none | Myeloid diff CP1 inactive | GFP autofluor inactive
NC(=S)N/N=C/c1ccc(-c2ccc([N+](=O)[O-])cc2)o1	none | Myeloid diff CP1 inactive | GFP autofluor inactive
CCn1c(=O)c(C(=O)NC(C)c2ccccc2)c(O)c2ccccc21 (stereo unspecified)	Myeloid diff 2 active | Myeloid diff CP1 inactive | GFP autofluor inactive
C#CCNC(=O)C[C@@H]1C[C@@]2(C(=O)OCC)CCCC=C2N(Cc2ccc3c(c2)OCO3)C1=O	none
CN1CCc2c(sc(/N=C/c3c[nH]c4ccccc34)c2C(N)=O)C1	Myeloid diff 2 active | Myeloid diff CP1 inactive | GFP autofluor inactive
COc1ccccc1CN(C(=O)Cc1cccs1)C(C(=O)NC1CCCC1)c1ccncc1 (stereo unspecified)	none | Myeloid diff CP1 inactive | GFP autofluor inactive
Clc1ccc(Cn2ncc3c(N4CCN(c5ccccc5)CC4)ncnc32)cc1	Myeloid diff 2 active | Myeloid diff CP1 active | GFP autofluor inactive
